Screening results from PubChem.
MBNL1 CUG block: blocks human MBNL1 binding to CUG repeat RNA; Potency, µM (doses to about 57.5 µM), inactives show top-dose activity change, negative = inhibition, most hits filed as inhibitors; actives 0.036% (n = 280,000); AID 2675; Q9NR56; TR-FRET MBNL1-His/biotin-(CUG)12 binding, 665/545 ratio; active = well fitted inhibition curve with a large enough effect in the signal ratio, with a control signal flat, not every such curve was filed as active; inconclusive = small, poorly fitted or top-dose-only effect, or effect the other way, or a change in a side signal; inactive = no such curve, though single readings can be large or run the other way; the % refers to the signal ratio; note: potency is the fitted concentration of half-maximal effect; % is set by controls: 0 for no effect and ±100 for the full control effect
Target sequence (Q9NR56 whole entry, looked up): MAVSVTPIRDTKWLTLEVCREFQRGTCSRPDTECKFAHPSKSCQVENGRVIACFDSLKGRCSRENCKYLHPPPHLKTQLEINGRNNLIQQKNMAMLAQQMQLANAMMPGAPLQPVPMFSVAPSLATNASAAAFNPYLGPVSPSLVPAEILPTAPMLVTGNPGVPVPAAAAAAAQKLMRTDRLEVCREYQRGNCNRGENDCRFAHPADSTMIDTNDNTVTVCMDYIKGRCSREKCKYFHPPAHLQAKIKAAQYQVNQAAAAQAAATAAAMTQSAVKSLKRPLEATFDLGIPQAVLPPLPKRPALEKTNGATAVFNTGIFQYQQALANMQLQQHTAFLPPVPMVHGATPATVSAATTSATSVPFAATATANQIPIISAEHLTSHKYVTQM
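Ratiometric TR-FRET (665 over 545 nm, excitation 340 nm) tracks disruption of MBNL1-His/biotin-(CUG)12 complex after 60 min at room temperature, with compounds at 92 nM to 58 uM final.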
VDR inh: inhibitors of human vitamin D receptor; P11473; VDR-SRC2-3 peptide fluorescence polarization, 2 h; Potency, µM, without a hit: max response, negative = inhibition, actives largely listed as inhibitors; actives 0.93% (n = 400,000); note: potency is the fitted concentration of half-maximal effect; % is set by controls: 0 for no effect and ±100 for the full control effect
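Two reagent solutions held at 4 deg C in the dark were dispensed, compounds pinned at 23 nl, and the mixture incubated 2 h at room temperature. Read-out: fluorescence polarization of VDR–SRC2-3 peptide binding.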
hERG WT inh: inhibitors of human wildtype KCNH2 potassium channel; actives 0.37% (n = 340,000); activity change, % at 1.84 µM; U2OS, BacMam KCNH2, thallium flux FluxOr; active compounds read low;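 active = maximum activity change below -70%; inconclusive = maximum activity change between -70% and -50%; inactive = maximum activity change above -50%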; note: % is set by controls: 0 for no effect and ±100 for the full control effect
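U2OS cells transduced with wild-type KCNH2 virus are loaded with FluxOr dye for 45 min, and thallium flux is measured in kinetic reads before and after stimulation buffer. Rate constants are normalized to DMSO controls.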
CBFb RUNX1 block: inhibitors of human CBF-beta and RUNX1 interaction. AlphaScreen CBFb-His/RUNX1-biotin binding, biochemical. Q01196+Q13951. Potency, µM (highest dose often 59.8 µM), for inactives: top-dose activity, negative = inhibition, actives largely listed as inhibitors. AID 1477. 230,000 tested, under 10 active; note: % of control where 0% means no effect
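AlphaScreen binding: CBFb-His and RUNX1-biotin (30 nM each) preincubated 20 min, compound added for 15 min, then nickel and streptavidin beads for 90 min, all at room temperature. Disruption of the interaction by any mechanism counts as activity.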
PLK1 PBD inh: inhibitors of human PLK1 polo-box domain binding; P53350; Plk1 PBD binding of FITC phosphopeptide, fluorescence polarization; Potency, µM, for the others: max response, negative = inhibition, usual class: inhibitors; actives 2.8% (n = 360,000); AID 720504; note: potency is the fitted concentration of half-maximal effect; series mostly up to about 57 µM; % is set by controls: 0 for no effect and ±100 for the full control effect; nearly all actives have a fitted effect of over 65% in size
KCNH2 3.1 inh: KCNH2 3.1 (human) potassium channel inhibition | actives 0.95% (n = 340,000) | U2OS KCNH2 3.1, thallium flux FluxOr; active compounds read low | activity change, % (tested at about 1.8 µM) | AID 720553;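 active = maximum activity change below -70%; inconclusive = maximum activity change from -70% to -50%; inactive = maximum activity change above -50%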;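 note: thallium influx rate constant from kinetic fluorescence after stimulation buffer; % is set by controls: 0 for no effect and ±100 for the full control effect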
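Channel expression came from 3.1 mutant virus (1.77 x 10^8 /mL) applied to suspended U2OS cells for 4 h. Flux was tracked with FluxOr dye plus Red40 quencher, and kinetic rate constants normalized to controls.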
An asterisk follows results filed as active; ? = inconclusive; / = no result given. Most compounds without a hit are left out; they make up all but 3.8% or so of the library. Unless noted, calls come from the whole dose curve; as a rule, active = well fitted curve in the direction sought with a large enough effect; inconclusive = small, poorly fitted or top-dose-only effect, or another doubt; inactive = no such curve, though single readings can be large; an effect the other way counts as inactive or inconclusive.

SMILES	MBNL1 CUG block	VDR inh	hERG WT inh	CBFb RUNX1 block	PLK1 PBD inh	KCNH2 3.1 inh
COCCCNCCC(CCC(C)C)c1ccc2c(c1)OCO2 (stereo unspecified)	6%	-15%	?	11%	1%	?
CCCCNC(=O)c1sc2ncnc(N3CCc4ccccc4C3)c2c1C	9%	?	-14	6%	27µM*	5
CCCCCCCCCCCCCCCCCC(=O)OC[C@@H](O)[C@H]1OC[C@H](O)[C@H]1O	/	-1%	/	/	/	/
O=C(NCc1ccc(F)cc1)C1CCN(C(=O)c2ccc(-n3ccc4ccccc43)s2)CC1	/	7%	/	/	/	/
S=c1nc(C2CC2)[nH]c2ccccc12	17%	?	-3	4%	24µM*	4
CCOC(=O)CSC1=C(C#N)C(c2ccc(Cl)cc2)C(C(=O)OC)C(=O)N1 (stereo unspecified)	-5%	-8%	12	4%	24µM*	11
COc1ccc(CCNC(=O)CCc2c(C)nc3c(c(C)nn3-c3ccccc3)c2C)c(OC)c1	/	1%	/	/	/	/
CC(CCc1ccc(O)cc1)NCc1ccc(Br)cc1 (stereo unspecified)	-6%	-15%	4	/	-1%	-88*
Nc1nc(CN2CCOCC2)cs1	0%	?	12	-1%	24µM*	-20
CCN(CC)c1ccc2nc3c4ccccc4c(=O)cc-3oc2c1	16%	?	-3	/	4%	-6
CCOC(=O)C1=C(C)N=c2sc(=Cc3ccc(OCC(=O)O)cc3)c(=O)n2C1c1ccc(Cl)cc1 (stereo unspecified)	/	/	/	/	-14%	/
COC(=O)CSc1ccccc1C(=O)OC	0%	-5%	-11	-1%	-2%	-2
COc1ccccc1CCNC(=O)C1CCC(=O)N(Cc2cccc(F)c2)C1 (stereo unspecified)	-7%	-19%	6	/	30µM*	-24
Nc1ncn(C2C[C@H](O)[C@@H](CO)O2)c(=O)n1 (stereo partly specified)	/	-4%	/	/	/	/
CCCC(=O)N1CC(=O)Nc2ccc(F)cc2C1c1ccccc1 (stereo unspecified)	-5%	-26%	1	-3%	-13%	-87*
CCC(C(=O)NC1CCCCCC1)n1nc(C)c2c(C)n(-c3ccccc3)nc2c1=O (stereo unspecified)	-1%	-27%	-1	/	30µM*	1
CC(C)COc1ccc(C(=O)N2CCCCC2CCN2CCOCC2)cc1 (stereo unspecified)	/	-2%	/	/	/	/
CCOCCSc1nc2c(c(=O)[nH]c(=O)n2C)n1CCCc1ccccc1	-1%	1%	0	4%	-9%	-11
CC(=O)c1ccc(NC(=O)C2CCN(S(=O)(=O)c3ccc4[nH]c5c(c4c3)CCCCC5)CC2)cc1	/	7%	/	/	/	/
CCN(C(=O)c1ccc(=O)n(C)n1)c1c(N)n(Cc2ccccc2)c(=O)[nH]c1=O	/	-6%	-1	/	-4%	-92*
CCCCNC(=O)C(CC)n1c(SCc2cccc(F)c2)nc2ccncc21 (stereo unspecified)	/	-17%	/	/	/	/
COc1ccc(NC(=O)CCn2c(-c3ccc(F)cc3)cc(C(C)=O)c2C)c(OC)c1	/	4%	/	/	/	/
O=C1C=CC(=O)C(CNc2ccc(C(=O)OCc3ccccc3)cc2)=C1	/	?	-23	/	13µM*	-10
COc1ccc(CCNC(=O)c2ccc3c(c2)N(Cc2c(F)cccc2Cl)C(=O)CS3)cc1OC	/	9%	/	/	/	/
CN(CC(=O)Nc1ccc(N2CCOCC2)cc1)Cc1c(O)ccc2ccccc12	1%	28µM*	-6	1%	4.7µM*	-4
SMILES	MBNL1 CUG block	VDR inh	hERG WT inh	CBFb RUNX1 block	PLK1 PBD inh	KCNH2 3.1 inh
COc1ccc(-n2cc(C(=O)O)c3ccccc3c2=O)cc1	-9%	-9%	-1	1%	-5%	18
O=[N+]([O-])c1ccc(N/N=C\c2cccnc2)nc1	?	-11%	/	-7%	-18%	-95*
CCCOc1ccc(C(=O)NCc2ccco2)cc1	-1%	22%	-4	-1%	-4%	1
COc1ccccc1CNC(=O)CSCc1nc(-c2ccc(OC)c(OC)c2)oc1C	/	-28%	/	/	/	/
CCOc1ccc(N2C(=O)CC(N3CCN(c4ccccc4F)CC3)C2=O)cc1 (stereo unspecified)	-11%	-13%	-3	3%	27µM*	-20
O=C(CN1CCN(Cc2ccccc2Cl)C1=O)NCCc1ccc(Cl)cc1	/	-14%	/	/	/	/
Fc1ccc(-c2noc3ncnc(N4CCCCC4)c23)cc1	/	8%	/	/	/	/
CCOC(=O)c1cc(CC)sc1NC(=O)c1cc(OCC)c(OCC)c(OCC)c1	1%	?	0	5%	27µM*	3
COc1cc(NS(=O)(=O)c2c(C)oc3c(F)c(F)c(F)c(F)c23)cc(OC)c1OC	-2%	9%	-78*	/	-1%	-9
CCN(CC(=O)NC(C)C)C(=O)C(CCSC)NC(=O)c1cccc(C)c1 (stereo unspecified)	-8%	-16%	-155*	1%	-7%	-201*
COc1cc(-c2nc(SCC(=O)Nc3ccc(C)cc3)c(-c3ccc(F)cc3)[nH]2)cc(OC)c1OC	/	14%	/	/	/	/
O=C1c2ccccc2C(=O)N1C1C=CC=CC=C1	/	/	-1	/	30µM*	-11
O=C(NCc1ccc(F)cc1)NC(=O)c1ccc(Cl)cc1	5%	-4%	-1	/	-6%	-3
COCCCN1CCc2nc(SCC(=O)Nc3ccc(C)c(Cl)c3)[nH]c(=O)c2C1	/	12%	/	/	/	/
CCOC(=O)C1CCCN(C(=O)Cn2cnc3c2c(=O)n(C)c(=O)n3C)C1 (stereo unspecified)	5%	8%	0	-1%	-6%	5
O=C1N=C(N2CCCC2C(=O)O)S/C1=C\c1ccco1 (stereo unspecified)	?	?	6	-12%	3.4µM*	-5
CCCC(C)C(=O)Nc1ccc2c(c1)OCCO2 (stereo unspecified)	-6%	7%	0	4%	1%	5
OC(COc1ccc(Cl)cc1)CN1CCN(c2cccc(Cl)c2)CC1 (stereo unspecified)	-18%	4%	7	12%	-8%	-78*
COc1cccc(CNC(=O)CSC2=Nc3ccccc3N=C(c3ccc(F)cc3)C2)c1	/	7%	/	/	/	/
Cc1ccc(-n2ncc3c(N4CCN(C)CC4)ncnc32)cc1C	/	12%	/	/	/	/
O=C(O)C1Nc2c(Cl)cc(Cl)c(Cl)c2C2C=CCC12 (stereo unspecified)	/	?	-4	/	24µM*	-14
COc1ccc2nc(SCC(=O)N3CCCCCC3)c(C#N)cc2c1	?	9%	3	4%	-3%	-88*
C[C@H]1C(=O)N(S(=O)(=O)c2ccccc2[N+](=O)[O-])[C@H]1c1ccc(-c2ccccc2)cc1	/	7%	/	7%	/	/
